A selection: hits, their analogues and other compounds. The true share with any hit is near 4.2%.
PLK1 PBD inh – blocks phosphopeptide binding to human PLK1 polo-box domain; P53350; Plk1 PBD binding of FITC phosphopeptide, fluorescence polarization; Potency, µM, for the others: max response, negative = inhibition, actives largely listed as inhibitors; 360,000 tested, 2.8% active; AID 720504; further: series mostly up to about 57 µM; nearly all actives have a fitted effect of over 65% in size
VDR inhibitor – inhibitors of human vitamin D receptor; P11473; VDR-SRC2-3 peptide fluorescence polarization, 2 h; Potency, µM, for inactives: max response, negative = inhibition, most hits filed as inhibitors; 400,000 tested, 0.93% active; AID 504847
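Reagent solutions, kept cold and dark, are dispensed first; compounds are then pinned in at 23 nl, plates briefly spun, and incubated 2 h at ambient temperature. Inhibition of VDR–SRC2-3 peptide binding is read by fluorescence polarization.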
12-LOX inh – blocks human arachidonate 12S-lipoxygenase | P18054 | purified 12hLO, xylenol orange hydroperoxide absorbance | Potency, µM (series often up to 108 µM), without a hit: at the top dose activity change, negative = inhibition, actives largely listed as inhibitors | 580,000 tested, 1.1% active
Target sequence (P18054 whole entry, looked up): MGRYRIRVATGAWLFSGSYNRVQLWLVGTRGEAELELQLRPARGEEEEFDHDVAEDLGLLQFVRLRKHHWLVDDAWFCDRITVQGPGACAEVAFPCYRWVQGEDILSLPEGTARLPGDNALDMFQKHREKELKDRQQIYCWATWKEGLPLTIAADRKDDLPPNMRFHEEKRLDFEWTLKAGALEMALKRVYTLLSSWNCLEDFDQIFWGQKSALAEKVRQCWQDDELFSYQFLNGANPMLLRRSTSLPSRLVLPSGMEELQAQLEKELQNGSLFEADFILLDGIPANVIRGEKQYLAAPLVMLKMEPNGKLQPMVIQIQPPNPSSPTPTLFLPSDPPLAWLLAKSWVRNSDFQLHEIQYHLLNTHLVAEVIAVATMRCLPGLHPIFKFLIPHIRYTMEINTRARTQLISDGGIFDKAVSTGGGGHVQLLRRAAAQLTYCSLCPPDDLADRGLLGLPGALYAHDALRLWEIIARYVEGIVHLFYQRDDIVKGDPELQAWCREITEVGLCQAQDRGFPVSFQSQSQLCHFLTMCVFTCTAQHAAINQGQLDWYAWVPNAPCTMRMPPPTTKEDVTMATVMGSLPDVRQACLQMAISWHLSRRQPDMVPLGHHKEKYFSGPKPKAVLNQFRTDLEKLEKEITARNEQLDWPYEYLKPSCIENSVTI
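Purified human 12hLO at 150 nM in 25 mM Hepes, 0.01% Triton X-100, pH 7.0, preincubated 15 min at room temperature with compound. Reaction started with 40 uM arachidonic acid, 30 min at room temperature. Hydroperoxide measured by Fe-xylenol orange, 573/405 nm absorbance ratio.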
Sfp PPTase inh – Sfp phosphopantetheinyl transferase inhibition; Q9F4F7; Biochemical Sfp PPTase activity, qHTS; 310,000 tested, 3.5% active; Potency, µM, for inactives: largest response in the series, negative = inhibition, actives largely listed as inhibitors;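 further: the enzyme is Sfp with the accession as filed and its product quenches rhodamine fluorescence; 0% = enzyme reaction without inhibitor and -100% = no enzyme wells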
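Reaction rates are the 30-min fluorescence difference (ex 525, em 598 nm) in wells containing 15 nM Sfp, 5 uM rhodamine-CoA and 12.5 uM BHQ-2-YbbR at pH 7.6 with 10 mM MgCl2.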
* hit, by the source's call; ? = inconclusive; · = no result given; [ ] = another dose, or the depositor's remark. The call rests on the fitted dose curve; in most records, active means well fitted curve in the direction sought with a large enough effect; inconclusive means small, poorly fitted or top-dose-only effect, or another doubt; inactive means no such curve, though single readings can be large; an effect the other way counts as inactive or inconclusive. Unless noted, on the % scale 0 is the no-effect control and ±100 the full control effect; potency means the concentration at half of the fitted maximal effect.

SMILES	PLK1 PBD inh	VDR inhibitor	12-LOX inh	Sfp PPTase inh
C=CCN1C[C@@H]2CN(C(=O)CCc3ccc(OC)cc3)C[C@]2(C(=O)O)C1	·	·	29%	·
CC(C)Cn1c(-c2cccc(S(=O)(=O)N3CCOCC3)c2)n[nH]c1=S	-1%	-18%	?	·
Cc1ccc(-c2cc(C(=O)O)c3cccc(C)c3n2)s1	·	·	11µM*	·
Cc1ccc(SCC(=O)Nc2nnc(C(C)(C)C)s2)cc1	21µM*	4%	-8%	-2%
Fc1cccc(-c2csc(-c3ccsc3)n2)c1	·	·	1%	·
CCCCn1c(=O)n(Cc2cccc(F)c2)c(=O)c2c1ncn2Cc1ccco1	?	-16%	?	40µM*
Cc1c(CCO)c(=O)n(-c2ccccc2)n1S(=O)(=O)c1c(Cl)cc(Cl)cc1Cl	?	9%	?	71µM*
O=C1OC(c2ccccc2)(c2cc(Br)ccc2O)c2ccccc21 (configuration not stated)	0%	-4%	45µM*	·
Cc1ccc(OCc2cc(C(=O)N(C)CC3CCOCC3)no2)cc1C	-5%	-9%	0%	6%
O=C(NNc1nc2ccccc2s1)Nc1ccc(Cl)c(Cl)c1	-5%	-19%	-29%	56µM*
CC1(C)Cc2c(c(N3CCCC3)[nH]c(=S)c2C#N)CO1	·	·	·	40µM*
Cc1cccc(NC(=O)Cc2coc3ccc4ccccc4c23)n1	-4%	-1%	?	56µM*
Cc1ccc(Oc2ccc3c(c2)C(=O)N(c2ccc(S(=O)(=O)Nc4nccs4)cc2)C3=O)cc1	?	12%	20%	-7%
O=S1(=O)CCC(NC(=S)NC2CCS(=O)(=O)C2)C1 (configuration not stated)	-4%	-14%	-25%	5%
CCC(C)C(N)C(=O)NC(CCC(=O)OCc1ccccc1)C(N)=O (configuration not stated)	-8%	4%	6%	3%
Cc1ccc(-c2nc3[nH]c(=O)cc(NC(=O)c4cccs4)n3n2)cc1	-13%	-3%	3%	9%
O=C(COC(=O)c1cccc(S(=O)(=O)N2CCOCC2)c1)c1ccccc1	3%	7%	-16%	4%
CC(C(=O)C12CC3CC(CC(C3)C1)C2)N1CCOCC1 (configuration not stated)	21µM*	?	0%	6%
COc1ccc2oc(=O)c(/C(N)=N/NC(=O)c3ccncc3)cc2c1	24µM*	-23%	-6%	-16%
Cc1ccccc1CN1CCc2nc(N(C)Cc3cccnc3)[nH]c(=O)c2CC1	·	·	71%	·
CC12CCC(C/C1=N\NC(N)=O)C2(C)C (configuration not stated)	·	·	-3%	·
CCN(C(=O)CSCc1ccco1)C1CCCCC1	·	·	-41%	·
COc1ccc2[nH]c(C)c(CCN3C(=O)C4CC=CCC4C3=O)c2c1 (configuration not stated)	21µM*	?	247%	0%
O=C(NC1CCCCCC1)C(=S)NCc1ccccc1	21µM*	?	-15%	56µM*
COc1cc(C(=O)N[C@H](C(=O)NC(C)C23CC4CC(CC(C4)C2)C3)C(C)C)cc(OC)c1OC (some centres not stated)	-5%	9%	198%	8%
SMILES	PLK1 PBD inh	VDR inhibitor	12-LOX inh	Sfp PPTase inh
Cn1ccc(=S)c2ccccc21	12µM*	-15%	0%	35µM*
Cc1cc(C)nc(N/N=C/c2ccc(Cl)cc2)n1	-6%	-3%	?	?
C=CCn1c(CSCc2ccc(F)cc2)n[nH]c1=S	-6%	-9%	?	-8%
Nc1cc(N)nc(SCC(=O)NNC(=O)Cc2ccccc2)n1	-6%	8%	-11%	-19%
CC(=Nc1ccc(Cl)cc1N)c1c(O)cc(C)oc1=O	·	·	35µM*	·
CC(=O)N1CCN(C(=O)c2ccc(-c3ccccc3Cl)o2)CC1	-9%	-26%	-23%	·
CCOC(=O)c1c(C)n(OCc2ccccc2)c2ccc3c(no[n+]3[O-])c12	-6%	-4%	-10%	79µM*
CC(C)c1ccc(/C=N/NC(=O)C2CCCC2)cc1	-4%	9%	11%	8%
COc1cccc(CNC(=O)CCCCCn2c(=S)[nH]c3ccc(N4CCOCC4)cc3c2=O)c1	·	·	-10%	79µM*
O=C(Cc1n[nH]c(=O)c2ccccc12)NCC(=O)N1CCN(c2ccc(F)cc2)CC1	·	·	-1%	·
CCOC(=O)c1sc(N2C(=O)C(O)=C(C(=O)c3ccc(C)o3)C2c2cccc([N+](=O)[O-])c2)nc1C (configuration not stated)	24µM*	?	?	?
COc1ccc(/C=C/c2nnc(NC(=O)CSc3ccc(C)cc3)s2)cc1	-5%	-12%	4%	-2%
CCOC(=O)COc1ccc2c(C)cc(=O)oc2c1C(=O)c1ccccc1	21µM*	-7%	-45%	8%
O=Nc1nc2ncccn2c1-c1ccccc1	7.5µM*	?	-11%	·
O=C(Nc1ccc(F)cc1)c1cccc(N2C(=O)c3ccccc3C2=O)c1	-9%	-4%	-26%	-12%
COc1ccc(OC)c(C2Nc3c(Cl)ccc(C(=O)O)c3C3C=CCC32)c1 (configuration not stated)	?	6%	-14%	22µM*
Cc1cc(SCC(=O)N/N=C/c2ccc(O)c(O)c2)c(C)cc1Br	-14%	0%	6.3µM*	?
O=C(O)c1ccccc1N/N=C/c1cc(Br)cc(Br)c1O	21µM*	?	45µM*	-13%
CCOc1cc(=O)n2c(c1C(=O)NCc1ccccc1)CCCCC2	·	·	7%	·
CN1CCN(C(=S)c2ccc(-c3cccc([N+](=O)[O-])c3)o2)CC1	-22%	?	-14%	-16%
Cc1[nH]ccc(=O)c1Cc1c(Cl)cccc1Cl	1%	2%	0%	6%
Cc1ccc(-n2nc3ccc(N)cc3n2)cc1C	-5%	0%	45µM*	-21%
COc1ccccc1OCC(=O)Sc1ccc(C)cc1	3µM*	?	18%	-6%
COc1ccc(C(=O)Nc2nc(-c3ccccn3)cs2)cc1S(=O)(=O)N1CCOCC1	24µM*	?	17%	·
CC(C)(C)OC(=O)N1CCC(c2cc(=O)n3[nH]cc(C(=O)NC4CCCC4)c3n2)CC1	-22%	-1%	-16%	1%
Cc1ccc(F)c(C2C3C=CCCC3(C)C(=O)N2Cc2ccccc2)c1 (configuration not stated)	·	-15%	·	28µM*
O=C(Cc1ccc([N+](=O)[O-])cc1)N1N=C2CCCCC2C1(O)C(F)(F)F (configuration not stated)	-9%	10%	0%	8%
CSc1nc(N2CCOCC2)c2c(c1C#N)CC(C)(C)OC2	-6%	4%	19%	17%
COc1cccc([S+](=O)([O-])N2CCC3(COc4ccccc4C(=O)N3)C2)c1 (configuration not stated)	·	·	106%	·
N#CC(=C1Nc2ccccc2N1)S(=O)(=O)c1ccccc1	3.4µM*	50µM*	?	0%

Compound activity: PubChem BioAssay, National Center for Advancing Translational Sciences (NCATS)
